Bioassay records: PubChem BioAssay, several laboratories
A selection: hits, their analogues and other compounds. The true share with any hit is near 3.2%.
PrPC TRFRET – inhibitors of human cell surface prion protein PrPC; P04156; TR-FRET read-out; AID 720596; 370,000 tested, 0.43% active; inhibition, % at 13.8 µM; in the data active means inhibition above about 24%
TcdB GH inh – inhibitors of Clostridioides difficile toxin B glycohydrolase; inhibition, % at 9.99 µM; 350,000 tested, 0.24% active; P18177; AID 652162; TcdB glycohydrolase enzymatic assay, plate reader; in the data active means inhibition above about 10%
GDH-TPI counter-1 – inhibits GDH-TPI coupling enzymes, artifact for Mtb FBA screen; GDH-TPI coupled enzyme counterscreen, NADH absorbance; inhibition, % at 4.8 µM; AID 588335; 360,000 tested, 1.2% active; in the data active means inhibition above about 30%
FBA Mtb inh – Mtb fructose-bisphosphate aldolase inhibition; P9WQA3; purified M. tuberculosis FBA, fluorescence read-out; inhibition, % at 1 µM; 360,000 tested, 2.3% active; AID 588726
Target sequence (P9WQA3 whole entry, looked up): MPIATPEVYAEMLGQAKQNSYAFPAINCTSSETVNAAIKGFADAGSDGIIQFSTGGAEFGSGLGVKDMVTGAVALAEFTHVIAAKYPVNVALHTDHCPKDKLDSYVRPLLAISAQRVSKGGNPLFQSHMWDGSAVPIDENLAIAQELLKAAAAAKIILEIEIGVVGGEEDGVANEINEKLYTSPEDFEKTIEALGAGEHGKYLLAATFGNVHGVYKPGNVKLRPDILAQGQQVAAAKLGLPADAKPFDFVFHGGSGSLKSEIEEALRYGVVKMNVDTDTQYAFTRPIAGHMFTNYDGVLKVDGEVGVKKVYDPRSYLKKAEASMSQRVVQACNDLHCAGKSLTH
Y pestis TopoI – blocks Yersinia pestis topoisomerase I activity | 360,000 tested, 0.064% active | activity, % at 10 µM | Y. pestis Topo-I cleavage product accumulation, plate reader; in the data active means activity above about 50%, passing the limit was not always enough
Mtb FBA inh conf – Mtb FBA inhibition, confirmed; purified M. tuberculosis FBA, fluorescence read-out; shares compounds with FBA Mtb inh; AID 651616; 5,600 tested, 78% active; inhibition, % at 1 µM
GDH-TPI counter-2 – counter-screen for M. tuberculosis FBA inhibitors: GDH-TPI coupled enzyme inhibition; shares compounds with FBA Mtb inh; GDH-TPI coupled enzyme counterscreen, fluorescence; inhibition, % at 1 µM; 5,600 tested, 81% active; in the data active means inhibition above about 10%
GDH-TPI DR – counter-screen for M. tuberculosis FBA inhibitors: GDH-TPI dose response; shares compounds with FBA Mtb inh; 170 tested, 79% active; GDH-TPI coupled enzyme assay, fluorescence, artifact counterscreen; AID 652145; IC50, µM; call rule not given here
Each line names hits and unclear results; the compound was inactive in the other large screens (follow-up assays come after a bar, where shown). Unless noted, no stated cut-off is given here; in the data, active means inhibition above about 27%; inactive means the rest.

COc1cccc(/C=N/NC(=O)C(=O)N/N=C/c2cccc(OC)c2OC)c1OC	none
COc1cccc(-c2c(-c3cc(OC)cc(OC)c3)n(C)c3ccc(-c4cccc5[nH]ccc45)cc23)c1	FBA Mtb inh 54.1 (no result: TcdB GH inh) | Mtb FBA inh conf active | GDH-TPI counter-2 active
Cc1ccc(CN2CCSc3ccc(C(=O)NCc4ccccn4)cc32)cc1	FBA Mtb inh 66 | Mtb FBA inh conf 97 | GDH-TPI counter-2 67
O=C(NCc1ccco1)c1ccc2c(c1)N(Cc1ccccc1)CCS2	FBA Mtb inh 51 | Mtb FBA inh conf 115 | GDH-TPI counter-2 82
CCOC(=O)C(=CN=C(N)Nc1nc2ccccc2o1)C(=O)OCC	FBA Mtb inh 32 | Mtb FBA inh conf 29 | GDH-TPI counter-2 23
CCOC(=O)c1c(-c2ccc(F)cc2)cn2ccccc12	FBA Mtb inh 99 (no result: TcdB GH inh) | Mtb FBA inh conf 139 | GDH-TPI counter-2 100
COCCNC(=O)/C(C#N)=C/c1c(N2CCN(C)CC2)nc2c(C)cccn2c1=O	FBA Mtb inh 81 | Mtb FBA inh conf 96 | GDH-TPI counter-2 84
Cc1ccc(C2C3=C(CC(C)(C)CC3=O)Nc3n[nH]c(C)c32)cc1 (stereo unspecified)	FBA Mtb inh 28 (no result: TcdB GH inh) | Mtb FBA inh conf 109 | GDH-TPI counter-2 94
CCC(=O)Nc1nnc(/C=C/c2ccccc2)s1	GDH-TPI counter-1 31, FBA Mtb inh 33 | Mtb FBA inh conf 124 | GDH-TPI counter-2 103
O=C(Nc1cccc(F)c1)/C(=C\c1ccco1)NC(=O)c1cccs1	none (no result: TcdB GH inh)
CCC(=O)N1C[C@H]2[C@@H](c3ccccc31)[C@@H](CO)N2Cc1ccccc1F	none (no result: PrPC TRFRET, GDH-TPI counter-1, FBA Mtb inh, Y pestis TopoI)
Cn1c(=O)c2cc(NC(=O)Cc3ccccc3F)ccc2n1C/C=C/c1ccccc1	FBA Mtb inh 62 | Mtb FBA inh conf active | GDH-TPI counter-2 active
CCCCCCC(=O)Nc1c2c(nc3ccccc13)N(C)CC2	FBA Mtb inh 48 (no result: TcdB GH inh) | Mtb FBA inh conf 94 | GDH-TPI counter-2 100
O=C1OCCN1C(=O)[C@H]1[C@H](c2ccc(F)cc2)C(c2ccccc2)=NN1c1ccccc1	none
CNC(=O)C[C@@H]1CC[C@@H]2[C@H](COc3ccc(NC(=O)C4CCCCC4)cc3C(=O)N2C)O1	none (no result: PrPC TRFRET, GDH-TPI counter-1, FBA Mtb inh, Y pestis TopoI)
O=C(CCCCCN1C(=O)c2cccc3cccc(c23)C1=O)NCCO	FBA Mtb inh 36 | Mtb FBA inh conf 90 | GDH-TPI counter-2 74
CCOC(=O)c1cnn2c(C(F)(F)F)cc(-c3ccco3)nc12	FBA Mtb inh 52.5 (no result: TcdB GH inh) | Mtb FBA inh conf active | GDH-TPI counter-2 159.6
CC1CC(C)CN(C(=O)c2cc3c(=O)n4ccccc4nc3s2)C1 (stereo unspecified)	FBA Mtb inh 53 | Mtb FBA inh conf active | GDH-TPI counter-2 active
COc1ccc2[nH]c3c(c2c1)CCN1C(=O)CC[C@H]31	none (no result: PrPC TRFRET, GDH-TPI counter-1, FBA Mtb inh, Y pestis TopoI)
O=C(NCc1ccco1)c1cc(-c2cccs2)nc2ccccc12	FBA Mtb inh 79.2 | Mtb FBA inh conf inactive | GDH-TPI counter-2 inactive
O=C(C[C@@H]1CC[C@H]2[C@@H](COC[C@@H](O)CN2Cc2cccc(F)c2)O1)NCc1ccncc1	none (no result: PrPC TRFRET, GDH-TPI counter-1, FBA Mtb inh, Y pestis TopoI)
c1ccc(-c2nc(NCC3CC3)nc3ccsc23)cc1	FBA Mtb inh 42.4 | Mtb FBA inh conf 137.6 | GDH-TPI counter-2 96.6
O=c1c2c(nc3c(-c4ccc(Cl)cc4)c[nH]n13)CCC2	FBA Mtb inh 44.1 | Mtb FBA inh conf 31.9 | GDH-TPI counter-2 27.6
COc1ccc2[nH]c(C(=O)NCCc3ccccc3)cc2c1	FBA Mtb inh 48 | Mtb FBA inh conf inactive | GDH-TPI counter-2 inactive
c1ccc(-c2ccc(-c3n(-c4ccccn4)c4ccccc4[n+]3-c3ccccn3)cc2)cc1	FBA Mtb inh 46 | Mtb FBA inh conf 189 | GDH-TPI counter-2 172
CC(C)C#Cc1cnc2c(c1)C(=O)N([C@H](C)CO)C[C@H](C)[C@@H](CN(C)Cc1cccc(F)c1)O2	none (no result: PrPC TRFRET, GDH-TPI counter-1, FBA Mtb inh, Y pestis TopoI)
COc1ccc(NC(=O)NCCc2ccc(Cl)cc2)cc1OC	none
